MOR-DOR ag: agonists of OPRM1-OPRD1 heterodimerization, primary screen, cell-based, luminescence. cells. 340,000 tested, 0.3% active. Mu-type opioid receptor (Homo sapiens) + Delta-type opioid receptor (Homo sapiens), …. AID 504326, 2011. activation, % at 9.3 µM;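 further: 0% = vehicle-treated cells and 100% = reference agonist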
OPRM1-OPRD1 inv: inverse agonists of MOR-DOR heterodimerization, primary screen, cell-based, luminescence. cell-based MOR-DOR heterodimer luminescence, inverse agonism. inhibition, % at 9.3 µM. 340,000 tested, 0.21% active. AID 504357, 2011; in the data active means inhibition above about 22%, passing the limit was not always enough;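 further: 0% = cells with DMSO and 100% = wells without cells with DMSO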
HTR5A ag: HTR5A agonists in luminescence cell assay, primary screen, counter-screen for OPRM1-OPRD1 heterodimer agonist project, full-deck HTS; activation, % at 9.3 µM; cell-based; 340,000 tested, 0.61% active; AID 504692, 2011; 5-hydroxytryptamine receptor 5A (Homo sapiens), P47898; in the data active means activation mostly above about 9.5%, no sharp cut-off; inactive means mostly below about 7.6%;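 further: 0% = cells with vehicle only and 100% = reference agonist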
Target sequence (P47898 whole entry, looked up): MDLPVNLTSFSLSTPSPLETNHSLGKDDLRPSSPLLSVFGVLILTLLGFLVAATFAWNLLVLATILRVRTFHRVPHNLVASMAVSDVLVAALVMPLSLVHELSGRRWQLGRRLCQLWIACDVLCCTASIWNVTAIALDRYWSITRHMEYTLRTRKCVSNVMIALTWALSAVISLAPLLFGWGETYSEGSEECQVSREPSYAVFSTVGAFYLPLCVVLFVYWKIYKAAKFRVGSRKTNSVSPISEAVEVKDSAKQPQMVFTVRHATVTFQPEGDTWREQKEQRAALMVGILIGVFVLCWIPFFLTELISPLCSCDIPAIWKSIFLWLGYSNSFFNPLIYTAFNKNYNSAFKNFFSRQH
MIN6 prolif: inducers of MIN6 beta-cell proliferation, primary screen, ATP luminescence, uHTS; proliferation, % at 10 µM; AID 2380, 2010; 330,000 tested, 0.29% active; MIN6 cells proliferation, ATPlite luminescence, 48 h; cells starved in 0.2% serum; 100% = growth in 10% serum;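 active means compounds whose signal lies at least 3.5 SD above the mean of all wells on their plate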;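 further: 0% = DMSO-treated cells in low-serum medium and 100% = 10% serum control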
V-ATPase pH: regulators of yeast V-ATPase proton pumping, primary screen, pHLuorin cytosolic pH fluorescence | response, % at 10 µM | AID 504577, 2011 | S. cerevisiae | 350,000 tested, 0.37% active; in the data active means response mostly above about 7.3%, no sharp cut-off; inactive means mostly below about 5.4%; further: actives read high
HTR5A inv ctr: HTR5A inverse agonists in luminescence cell assay, primary screen, counter-screen for OPRM1-OPRD1 heterodimer inverse agonist project, full-deck HTS. HTR5A cell line, inverse agonism. 5-hydroxytryptamine receptor 5A (Homo sapiens), P47898. 340,000 tested, 0.083% active. inhibition, % at 9.3 µM; in the data active means inhibition mostly above about 23%, no sharp cut-off; inactive means mostly below about 18%;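 further: 0% = cells with DMSO and 100% = no-cell wells with DMSO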
MOR-DOR ag conf: agonists of MOR-DOR heterodimerization, confirmation, cell-based, luminescence; shares compounds with MOR-DOR ag; cells, luminescence complementation; activation, % at 9.3 µM; 830 tested, 45% active;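 further: 0% = vehicle-treated cells and 100% = reference agonist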
HTR5A ag counter: HTR5A agonists in cells, counter-screen for OPRM1-OPRD1 heterodimer agonist project, cell-based, luminescence; 830 tested, 8% active; HTR5A agonist counterscreen; AID 504905, 2011; shares compounds with MOR-DOR ag; activation, % at 9.3 µM; in the data active means activation above about 17%;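 further: 0% = vehicle-treated cells and 100% = reference agonist response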
Active calls of the source: *; i = inactive; / = not tested or not shown. The list is not random: actives were taken first. Their share in the collection is about 1.7%. Unless noted, no stated cut-off is given here; in the data, active means activation above about 18%; inactive means the rest.

SMILES	MOR-DOR ag	OPRM1-OPRD1 inv	HTR5A ag	MIN6 prolif	V-ATPase pH	HTR5A inv ctr	MOR-DOR ag conf	HTR5A ag counter
CCc1ccc(NC(=O)N(CCCN2CCOCC2)Cc2cccs2)cc1	34*	-202	9	10	-3	-25	47*	-4
O=C(Nc1ccccc1)c1ccc(NC2CCCCC2)c(S(=O)(=O)N2CCOCC2)c1	37*	-184	-2	-3	-2	8	43*	0
C/C(=N\NC(=O)c1cccc(S(=O)(=O)N2CCOCC2)c1)c1ccc(O)cc1	219*	i	8	-2	-1	-19	-1	2
Cc1cc(C)cc(NS(=O)(=O)CCCS(=O)(=O)Nc2cc(C)cc(C)c2)c1	30*	-145	6	/	0	-22	1	-4
NC(N)=N/N=C/c1ccc(OCc2ccccc2Cl)cc1	22*	-124	5	-4	6	-10	7	-4
CC(C)(C)c1ccc(OCC(=O)Nc2ccc3c4c(cccc24)C(=O)NC3=O)cc1	19*	-96	-3	/	-4	-2	0	0
COc1cccc(-c2nnc(NC(=O)c3ccc(Cl)s3)o2)c1	20*	-117	11	-6	-3	-31	2	-1
O=C(O)c1ccc(NC(=O)c2cccc(NC(=O)c3cccs3)c2)cc1	-3	13	-2	1	-3	-1	/	/
COc1ccc(C2=C(C)CC(C)(C)NC2=O)cc1OC	-1	6	-4	-1	0	11	/	/
O=C(OCC(=O)c1ccc[nH]1)c1cncc(Br)c1	0	0	4	0	-1	-10	/	/
COC(C/C=C\C(=O)[C@@H](C)OCc1ccccc1)OC	/	/	/	-2	/	/	/	/
COc1ccc(-c2nc(S(=O)(=O)c3ccccc3)c(N3CCN(C)CC3)o2)cc1	/	/	/	/	2	/	/	/
CCOC(=O)C1(CCOc2ccccc2)CCN(Cc2cccc(-n3cccn3)c2)CC1	33*	-170	1	-3	-2	-2	17	-1
COc1ccc(CCn2c(-c3cc([N+](=O)[O-])cc([N+](=O)[O-])c3)nc3nc4ccccc4nc32)cc1OC	2	-10	2	-2	0	0	/	/
Cc1nc(N2CCN(c3ccccn3)CC2)c2c(C)c(C(=O)N3CCN(c4ccc(F)cc4)CC3)sc2n1	167*	i	0	-3	0	-1	239*	5
Cc1cc2c(cc1S(=O)(=O)NCc1ccccc1Cl)OCCN2C	0	1	-3	1	-1	9	/	/
Cc1cc(Cl)ccc1OCCCC(=O)N/N=C/c1cccc([N+](=O)[O-])c1	21*	-110	5	-3	2	-9	2	-7
Cc1nc2c(-c3ccc(F)cc3)c(C)nn2c(C)c1CCC(=O)N1CCN(c2ccc(F)cc2)CC1	4	-22	3	-5	-8	-8	/	/
CC(=O)Nc1c(C(=O)C2CC2)oc2ccccc12	-2	11	4	0	-6	13	/	/
COc1ccc([N+](=O)[O-])cc1NC(=O)c1ccc(Br)s1	-4	20	-2	-3	0	6	/	/
CCOc1ccc(C(=O)CCC(=O)N(CC)CC(=O)Nc2c(F)cccc2F)cc1	-2	12	-3	-3	3	9	/	/
CC1=C(C)/C(=N\OS(=O)(=O)c2ccc(C)cc2)C=CC1=O	50*	-262	2	/	10*	-7	0	54*
Cc1oc(-c2ccc3ccccc3c2)nc1CN(C)C(C)c1ccncn1 (stereo not drawn)	1	-7	-2	-2	2	6	/	/
CCN1CC(CN(C)Cc2cn(-c3cccc(C)c3)nc2-c2cccc(F)c2)CC1=O (stereo not drawn)	20*	-104	2	-1	-7	-4	0	5
Cc1cc(N2CCN(C)CC2)ccc1NC(=O)c1ccc(-c2ccc(Cl)cc2)o1	26*	-136	2	-7	-2	-5	44*	1
SMILES	MOR-DOR ag	OPRM1-OPRD1 inv	HTR5A ag	MIN6 prolif	V-ATPase pH	HTR5A inv ctr	MOR-DOR ag conf	HTR5A ag counter
CC(COc1ccccc1)N1CCC(CO)(CCc2ccccc2)CC1 (stereo not drawn)	176*	i	2	-4	5	-6	0	0
CCOC(=O)C1(CC2CCCCO2)CCN(Cc2cc3ccccc3[nH]2)CC1 (stereo not drawn)	307*	i	4	-5	-1	-9	2	-1
Cc1ccccc1NP1(=O)OCCCN1Cc1ccccc1Cl (stereo not drawn)	30*	-147	-1	/	-4	4	1	4
O=S(=O)(Nc1cc(Cl)ccc1-n1cncn1)c1ccccc1Cl	73*	-313	3	-2	1	-9	-1	-2
CC(=O)c1ccc(NC(=O)Nc2ccc3c(c2)N(C)C(=O)CS3)cc1	50*	-293	2	-3	2	12	120*	-1
Cc1ccc(CSCC(=O)N/N=C/c2sccc2C)cc1	89*	-478	-6	-5	1	23	180*	4
CC(=O)Nc1ccc(NC(=O)CCN2C(=O)c3ccccc3C2=O)cc1	-1	6	-2	-5	-1	7	/	/
CCN(CC)c1ccc(C(=O)NNC(=O)Cn2c(=O)cnc3ccccc32)cc1	/	/	/	/	0	/	/	/
COc1ccc(C(CNC(=O)c2ccc3c(c2)OCCO3)N(C)C)cc1 (stereo not drawn)	132*	i	-2	-2	2	6	148*	1
CCN(CC)C(=O)C1CCC(CNS(=O)(=O)c2cccc3nsnc23)CC1 (stereo not drawn)	-3	14	1	-4	2	-8	/	/

High-throughput results (PubChem)
